Read-out in test [1]: urokinase plasminogen activator (uPA), PLAU (gene 5328)
The test is described as follows: BSK_KF3CT_uPA: BioMAP Diversity Plus: KF3CT Assay for urokinase plasminogen activator (uPA) Biomarker Activity (AID 2283075). Particulars: primary human keratinocytes with fibroblasts; actives raise or lower the signal. A digest of the protocol:
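ELISA readout of uPA, analyzed for signal gain or loss relative to DMSO, from a human primary keratinocyte–foreskin fibroblast co-culture measured 24 h after chemical treatment.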

Read-out in test [2]: CD40, CD40 (gene 958)
The test can be described thus: BSK_LPS_CD40: BioMAP Diversity Plus: LPS Assay for CD40 Biomarker Activity (AID 2283076). Particulars: primary human HUVEC with PBMC; actives raise or lower the signal. The essentials:
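Primary human umbilical vein endothelial cells co-cultured with peripheral blood mononuclear cells, LPS-stimulated, were dosed with chemical and read 24 h later. CD40 levels were measured by ELISA and fitted bidirectionally against DMSO as negative control and baseline.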

Read-out in test [3]: E-selectin (Homo sapiens) (UniProt P16581)
The test can be described thus: BSK_LPS_Eselectin: BioMAP Diversity Plus: LPS Assay for Eselectin Biomarker Activity (AID 2283077). Particulars: primary human HUVEC with PBMC; actives raise or lower the signal. A digest of the protocol: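 Human umbilical vein endothelial cells co-cultured with peripheral blood mononuclear cells under LPS stimulation; E-selectin measured by ELISA 24 h after chemical dosing. Activity fitted bidirectionally against DMSO as negative control and baseline.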

Test [4] can be described thus: BSK_LPS_SRB: Viability Assessment in the BioMAP Diversity Plus: LPS Assay (AID 2283079).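 Note: total protein by sulforhodamine B absorbance as a cytotoxicity measure; measured one day after compound addition; fitted in both directions against DMSO so loss or gain of signal counts.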 Particulars: primary human HUVEC with PBMC. A digest of the protocol:
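Human umbilical vein endothelial cells co-cultured with PBMC (LPS system) were dosed for 24 h. Total protein was stained with 0.1% sulforhodamine B after 10% TCA fixation, read at 560 nm, and fitted bidirectionally against DMSO baseline.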

Read-out in test [5]: Interleukin-1 alpha (IL1a), IL1A (gene 3552)
The test can be described thus: BSK_LPS_IL1a: BioMAP Diversity Plus: LPS Assay for Interleukin-1 alpha (IL1a) Biomarker Activity (AID 2283080). Particulars: primary human HUVEC with PBMC; actives raise or lower the signal. A digest of the protocol:
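Human umbilical vein endothelial cells co-cultured with peripheral blood mononuclear cells were LPS-stimulated and exposed to test chemicals for 24 h. IL-1 alpha was quantified by ELISA, with bidirectional curve fitting against DMSO as the negative control and baseline.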

Read-out in test [6]: Monocyte Chemoattractant Protein-1 (MCP1), CCL2 (gene 6347)
The test is described as follows: BSK_LPS_MCP1: BioMAP Diversity Plus: LPS Assay for Monocyte Chemoattractant Protein-1 (MCP1) Biomarker Activity (AID 2283081). Particulars: primary human HUVEC with PBMC; actives raise or lower the signal. The essentials:
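HUVEC plus PBMC co-culture (human primary cells, LPS system) exposed to test chemical for 24 h; MCP-1 measured by ELISA. Bidirectional curve fitting against DMSO baseline; parallel SRB total-protein staining flags overt cytotoxicity.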

Test [7] is described as follows: BSK_LPS_PGE2: BioMAP Diversity Plus: LPS Assay for Prostaglandin E2 (PGE2) Biomarker Activity (AID 2283082).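 For AC50: secreted prostaglandin E2 measured by ELISA in LPS-stimulated co-culture.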 Particulars: primary human HUVEC with PBMC; actives raise or lower the signal. The essentials:
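LPS-activated HUVEC/PBMC co-culture; cmpd dosed, 24 h; PGE2 by ELISA; bidirectional fit vs DMSO; SRB (0.1%, TCA-fixed, 560 nm) in parallel plates for overt cytotox.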

Read-out in test [8]: Macrophage colony-stimulating factor (MCSF), CSF1 (gene 1435)
The test can be described thus: BSK_LPS_MCSF: BioMAP Diversity Plus: LPS Assay for Macrophage colony-stimulating factor (MCSF) Biomarker Activity (AID 2283083). Particulars: primary human HUVEC with PBMC; actives raise or lower the signal. The essentials:
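Human umbilical vein endothelial cells co-cultured with peripheral blood mononuclear cells were exposed to compound for 24 h. M-CSF levels were measured by ELISA, and bidirectional curve fitting used DMSO as the negative control and baseline.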

Read-out in test [9]: Tissue Factor, F3 (gene 2152)
The test can be described thus: BSK_LPS_TissueFactor: BioMAP Diversity Plus: LPS Assay for Tissue Factor Biomarker Activity (AID 2283084). Particulars: primary human HUVEC with PBMC; actives raise or lower the signal. A digest of the protocol:
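Human umbilical vein endothelial cells co-cultured with peripheral blood mononuclear cells were dosed and stimulated with LPS. Cell-surface CD142 was quantified by ELISA at 24 h. Activity was fitted bidirectionally against DMSO baseline.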

Read-out in test [10]: Tumor necrosis factor (Homo sapiens) (UniProt P01375)
The test is described as follows: BSK_LPS_TNFa: BioMAP Diversity Plus: LPS Assay for Tumour Necrosis Factor alpha (TNFa) Biomarker Activity (AID 2283085). Particulars: primary human HUVEC with PBMC; actives raise or lower the signal. The essentials: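 Read-out is ELISA of TNFa in primary human endothelial cell–PBMC co-cultures at 24 h after compound. Activity in either direction was fitted against DMSO.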

Read-out in test [11]: Vascular cell adhesion molecule 1 (VCAM1), VCAM1 (gene 7412)
The test is described as follows: BSK_LPS_VCAM1: BioMAP Diversity Plus: LPS Assay for Vascular cell adhesion molecule 1 (VCAM1) Biomarker Activity (AID 2283086). Particulars: primary human HUVEC with PBMC; actives raise or lower the signal. A digest of the protocol: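 HUVEC + PBMC co-culture, LPS system; compound 24 h; VCAM-1 by ELISA; bidirectional fit vs DMSO control; parallel SRB (0.1%, TCA-fixed, 560 nm) for cytotoxicity.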

Read-out in another test: CD38, CD38 (gene 952)
The test can be described thus: BSK_SAg_CD38: BioMAP Diversity Plus: SAg Assay for CD38 Biomarker Activity (AID 2283087). Particulars: primary human HUVEC with PBMC; actives raise or lower the signal. The essentials:
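Human HUVEC plus PBMC co-culture stimulated with superantigen; CD38 measured by ELISA 24 h after chemical dosing. Fluorescence read-out, bidirectional fit against DMSO; cytotoxicity tracked in parallel by SRB and Alamar Blue.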

Read-out in test [12]: CD40, CD40 (gene 958)
The test can be described thus: BSK_SAg_CD40: BioMAP Diversity Plus: SAg Assay for CD40 Biomarker Activity (AID 2283088). Particulars: primary human HUVEC with PBMC; actives raise or lower the signal. A digest of the protocol:
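Human umbilical vein endothelial cells co-cultured with PBMC; CD40 levels measured by ELISA with fluorescence read-out 24 h after chemical dosing. Gain or loss of signal fitted bidirectionally against DMSO baseline.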

Read-out in a further test: CD69, CD69 (gene 969)
The test is described as follows: BSK_SAg_CD69: BioMAP Diversity Plus: SAg Assay for CD69 Biomarker Activity (AID 2283089).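 For AC50: cell surface CD69 protein quantified by ELISA with fluorescence detection.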 Particulars: primary human HUVEC with PBMC; actives raise or lower the signal. A digest of the protocol:
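Endothelial/PBMC co-culture; chemical added; 24 h incubation; CD69 ELISA with fluorescence detection; bidirectional fit vs DMSO.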

Read-out in test [13]: Monocyte Chemoattractant Protein-1 (MCP1), CCL2 (gene 6347)
The test can be described thus: BSK_SAg_MCP1: BioMAP Diversity Plus: SAg Assay for Monocyte Chemoattractant Protein-1 (MCP1) Biomarker Activity (AID 2283090). Particulars: primary human HUVEC with PBMC; actives raise or lower the signal. The essentials: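 MCP-1 levels in the endothelial–PBMC SAg co-culture were quantified by ELISA at 24 h post-dosing; both increases and decreases versus DMSO scored. Cytotoxicity monitored by SRB total protein in parallel cultures.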

Read-out in test [14]: E-selectin (Homo sapiens) (UniProt P16581)
The test can be described thus: BSK_SAg_Eselectin: BioMAP Diversity Plus: SAg Assay for Eselectin Biomarker Activity (AID 2283091). Particulars: primary human HUVEC with PBMC; actives raise or lower the signal. The essentials: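 HUVEC co-cultured with PBMC, compound dosed then read at 24 h; E-selectin measured by ELISA. Activity fitted bidirectionally against DMSO as negative control and baseline.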

Read-out in test [15]: Monokine induced gamma interferon (MIG), CXCL9 (gene 4283)
The test can be described thus: BSK_SAg_MIG: BioMAP Diversity Plus: SAg Assay for Monokine induced gamma interferon (MIG) Biomarker Activity (AID 2283092). Particulars: primary human HUVEC with PBMC; actives raise or lower the signal. A digest of the protocol:
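Measures CXCL9 protein by ELISA in a human vascular primary-cell co-culture (umbilical vein endothelium with PBMC) 24 h after chemical addition. Activity is scored up or down from the DMSO control.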

The nature of test [16]: BSK_SAg_PBMCCytotoxicity: PBMC Cytotoxicity Assessment in the BioMAP Diversity Plus: SAg Assay (AID 2283093).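 Note: PBMC viability measured as Alamar Blue reduction fluorescence at 546/580 nm; fitted both ways against DMSO so a hit may be loss or gain of signal.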 Particulars: primary human HUVEC with PBMC. The essentials:
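Compound added to 75,000 PBMC/well for 1 h; SEB and TSST-1 then added at 20 ng/mL final each; 90 h incubation; Alamar Blue 6 h; read 546/580 nm ex/em. Activity fitted bidirectionally relative to DMSO baseline.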

Read-out in test [17]: Interleukin-8 (IL8), CXCL8 (gene 3576)
The test is described as follows: BSK_SAg_IL8: BioMAP Diversity Plus: SAg Assay for Interleukin-8 (IL8) Biomarker Activity (AID 2283094). Particulars: primary human HUVEC with PBMC; actives raise or lower the signal. The essentials:
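ELISA read-out of IL-8 in a primary human vascular co-culture (umbilical vein endothelium plus PBMC), taken 24 h after compound addition. Values derive from bidirectional fits against DMSO negative controls.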

Read-out in test [18]: Interleukin-8 (IL8), CXCL8 (gene 3576)
The test can be described thus: BSK_LPS_IL8: BioMAP Diversity Plus: LPS Assay for Interleukin-8 (IL8) Biomarker Activity (AID 2283078). Particulars: primary human HUVEC with PBMC; actives raise or lower the signal. A digest of the protocol: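 Human umbilical vein endothelial cells co-cultured with PBMC were stimulated with LPS; IL-8 levels were measured by ELISA 24 h after chemical dosing. Activity was fitted bidirectionally against DMSO as negative control and baseline.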

Active and inactive are the calls of the source. Rule for the calls: active = hit-call score of the fitted dose curve at least 0.9, where 1 is the maximum; inactive = score below 0.9.

Tumor necrosis factor (Homo sapiens), sequence (P01375 whole entry, looked up): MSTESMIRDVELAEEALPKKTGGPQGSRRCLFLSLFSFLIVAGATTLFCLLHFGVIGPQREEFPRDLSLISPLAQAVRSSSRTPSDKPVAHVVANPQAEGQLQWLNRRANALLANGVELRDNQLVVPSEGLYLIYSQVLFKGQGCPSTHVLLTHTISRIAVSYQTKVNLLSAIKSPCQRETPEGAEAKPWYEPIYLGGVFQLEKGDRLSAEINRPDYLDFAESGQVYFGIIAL
E-selectin (Homo sapiens), sequence (P16581 whole entry, looked up): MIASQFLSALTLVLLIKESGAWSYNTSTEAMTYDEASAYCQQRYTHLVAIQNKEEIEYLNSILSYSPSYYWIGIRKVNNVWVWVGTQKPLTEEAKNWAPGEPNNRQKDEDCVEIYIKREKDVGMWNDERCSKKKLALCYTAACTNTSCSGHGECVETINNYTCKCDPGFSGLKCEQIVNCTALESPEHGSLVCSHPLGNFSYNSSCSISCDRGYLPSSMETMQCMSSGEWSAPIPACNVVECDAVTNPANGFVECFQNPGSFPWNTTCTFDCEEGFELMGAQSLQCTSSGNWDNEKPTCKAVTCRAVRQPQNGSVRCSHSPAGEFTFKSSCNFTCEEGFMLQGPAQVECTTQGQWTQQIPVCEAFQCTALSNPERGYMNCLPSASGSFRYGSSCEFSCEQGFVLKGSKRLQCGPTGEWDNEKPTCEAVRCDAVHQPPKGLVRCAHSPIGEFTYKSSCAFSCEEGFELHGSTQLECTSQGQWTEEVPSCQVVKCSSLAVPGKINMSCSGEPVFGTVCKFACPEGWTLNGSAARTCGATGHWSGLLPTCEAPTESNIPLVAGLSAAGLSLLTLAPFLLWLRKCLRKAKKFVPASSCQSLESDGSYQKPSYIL

For orientation: AC50 means the concentration giving half of the maximal activity seen. Turning to `O=C(NS(=O)(=O)/C=C/c1cccs1)c1ccc(F)cc1Br`, the result in test [1], in test [3], in test [4], in test [5], in test [6] and in test [7] was inactive. For the same compound, the outcome in test [8] was “inactive”; in test [9], “inactive”; in test [10], “inactive”; in test [11], “inactive”; in the test with CD38, CD38 (gene 952) it was “inactive”; in the test with CD69, CD69 (gene 969), “inactive”. Also, the outcome in [13], in test [14], in [15], in test [16] and in test [17] was inactive. The AC50 is 0.451 µM (active) with CD40, CD40 (gene 958) [2] and 3.97 µM (active) with CD40, CD40 (gene 958) [12].
Regarding `Nc1nc(=S)c2[nH]cnc2[nH]1`, the outcome in test [1] was “inactive”; in the test with CD40, CD40 (gene 958) [2] it was “inactive”; in test [3] it was “inactive”; in [18], “inactive”; in [4], “inactive”; in test [5], “inactive”. For the same compound, the outcome in [6] is “inactive”; in test [8] it was “inactive”; in [10] it was “inactive”; in test [11], “inactive”; with CD38, CD38 (gene 952), “inactive”; with CD40, CD40 (gene 958) [12] it was “inactive”. Also, the outcome with CD69, CD69 (gene 969) was “inactive”; in test [13], “inactive”; in test [14], “inactive”; in [15] it was “inactive”; in [17] it was “inactive”. Moreover, the AC50 in test [7] was 20 µM (active).
On to `Cc1ccc(-c2cc(C(F)(F)F)nn2-c2ccc(S(N)(=O)=O)cc2)cc1`, for which the result in test [1] was inactive. Further, the concentration at half-maximal activity (AC50) with CD40, CD40 (gene 958) [2] was 26.6 µM (active); in test [3], 30.9 µM (active); in test [18] it was 35.6 µM (active); in test [4] it was 29.2 µM (active); in test [5], 30.5 µM (active); in [7], 0.288 µM (active). Besides, the AC50 is 29.7 µM (active) in [8]; 30.7 µM (active) in test [9]; 30.9 µM (active) in [10]; 31.7 µM (active) in test [11]; 30.2 µM (active) with CD38, CD38 (gene 952); 27.3 µM (active) in the test with CD40, CD40 (gene 958) [12]. Also, the AC50 was 26.9 µM (active) in the test with CD69, CD69 (gene 969); 30.5 µM (active) in test [13]; 29.4 µM (active) in test [14]; 34.6 µM (active) in [15]; 23.9 µM (active) in [17].
For `CC(=O)OC1CC(C)OC(C)O1` (stereo not drawn), the outcome was “inactive” in [1]; “inactive” with CD40, CD40 (gene 958) [2]; “inactive” in test [3]; “inactive” in [18]; “inactive” in [4]; “inactive” in [5]. For the same compound, the outcome is “inactive” in [6]; “inactive” in test [7]; “inactive” in test [8]; “inactive” in test [10]; “inactive” in [11]; “inactive” with CD38, CD38 (gene 952). In addition, the outcome with CD40, CD40 (gene 958) [12] is “inactive”; with CD69, CD69 (gene 969), “inactive”; in test [13], “inactive”; in [14], “inactive”; in test [15] it was “inactive”; in test [17], “inactive”.
